Data: PubChem BioAssay (NCI)
Compounds without any hit were thinned out: in the full panel of roughly 83,000, 20% have a hit.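 The endpoint reported here, percent growth, reads 100 for growth as untreated, 0 for no net growth and -100 for all cells dead.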 Active and inactive are the calls of the source. The calls were made as follows: active = growth percent below 10; inactive = the rest.

Each compound was assayed on HCC-2998 colon (assay: NCI-60 one-dose screen, 48 h (100 = growth as untreated, 0 = no growth, -100 = all killed)). Conditions: 10 µM unless noted.

Row | Structure (SMILES) | growth
1 | CSc1nc(Nc2cccc(NC(=O)CCl)c2)c(C#N)c(-c2cccc([N+](=O)[O-])c2)n1 | 105% (inactive)
2 | CC(C)(C)c1cc(/C=N\NC(=O)/C=C/C=C/c2ccc3c(c2)OCO3)c(O)c(C(C)(C)C)c1 | 89.2% (inactive)
3 | CCOc1cc2ncc(C#N)c(Nc3ccc(OCc4cccc(F)c4)c(Cl)c3)c2cc1NC(=O)CC1CCSS1 (configuration not stated) | -25.1% (active)
4 | COc1ccc(-c2cc(Nc3ccnc(N4CCOCC4)n3)on2)cc1 | 40.4% (inactive)
5 | COC(=O)[C@]12CCC(C)(C)C[C@H]1[C@H]1C(=O)C[C@@H]3[C@@]4(C)c5c([nH]c6ccccc6c5=O)C(C)(C)[C@@H]4CC[C@@]3(C)[C@]1(C)CC2 | 72.3% (inactive)
6 | CN(C)CCCNc1c2ccccc2nc2ccccc12 | 107% (inactive)
7 | O=C1NC(=S)N[C@H]1CC(=O)n1cnc2ccccc21 | 103% (inactive)
8 | Cc1ccc2oc(=O)cc(C3c4ccc([nH]4)C(c4cc(=O)oc5ccc(C)cc45)c4ccc([nH]4)C(c4cc(=O)oc5ccc(C)cc45)c4ccc([nH]4)C(c4cc(=O)oc5ccc(C)cc45)c4ccc3[nH]4)c2c1 (configuration not stated) | -68.9% (active)
9 | CSc1ccc(-c2n[nH]nc2-c2cc3ccccc3s2)cc1 | 82.3% (inactive)
10 | COC(=O)c1ccc(NC(=O)c2ccc(-c3cccc([N+](=O)[O-])c3)o2)cc1 | 102% (inactive)
11 | O=C(N=Nc1c(O)[nH]c2ccccc12)c1cc(-c2ccccc2)on1 | 111% (inactive)
12 | Cc1cc(N2CCCCC2)nc(NC2CCCC(Nc3ccnc4cc(Cl)ccc34)C2)n1 (configuration not stated) | -62.3% (active)
13 | COc1cc(-c2nn(-c3ccc(C(=O)O)cc3)cc2C(=O)O)ccc1O | 91.3% (inactive)
14 | COc1cccc(/C=N/NC(=O)c2ccccc2Nc2ccnc(C(F)(F)F)c2)c1O | 51.2% (inactive)
15 | COc1cc(C(=O)Oc2ccccc2OC(=O)c2cc(OC)c(OC)c(OC)c2)cc(OC)c1OC | 101% (inactive)
16 | CN1CCN(CCCOc2cccc3nc(Nc4cc(Cl)cc(Cl)c4)ccc23)CC1 | 30.2% (inactive)
17 | COc1cccc(/C=C2\SC(=Nc3ccc(NC(C)=O)cc3)NC2=O)c1OC | 101% (inactive)
18 | Cc1cc(N2CCN(c3ccnc4cc(Cl)ccc34)CC2)nc(NC2CCCCC2)n1 | 18.2% (inactive)
19 | O=C(/C=C/C=C/c1ccc2c(c1)OCO2)N/N=C\c1ccc(O)cc1O | 38.9% (inactive)
20 | N#C/C(=C\c1ccc(-c2cc(C(F)(F)F)ccc2Cl)o1)c1nc(-c2ccco2)cs1 | 104% (inactive)
21 | CCc1nc(N)nc(N)c1C#CC(C)c1cc(-c2ccnc(C)c2)c2oc(C)nc2c1 (configuration not stated) | 13% (inactive)
22 | O=C1Nc2c(ccc(Cl)c2Cl)/C1=C\c1cc(C(F)(F)F)cc(C(F)(F)F)c1 | 12.8% (inactive)
23 | COc1ccc(S(=O)(=O)N2CC3(COC3)C2)cc1NC(=O)c1[nH]c(C)c2c1CCCCC2=O | 58.7% (inactive)

These compounds were tested on KM12 colon in the same assay as above. Conditions: 10 µM unless noted.

Row | Structure (SMILES) | growth
24 | Cc1cc(N2CCCC2)nc(NC2CCCC(Nc3ccnc4cc(Cl)ccc34)C2)n1 (configuration not stated) | -62.4% (active)
25 | CN(C)c1ccc(N=Nc2ccc(Br)cn2)c(O)c1 | 26.7% (inactive)
26 | COc1ccc(-c2cc(NC(=O)Nc3ccc4ncsc4c3)no2)cc1 | 100% (inactive)
27 | O=[N+]([O-])c1ccc2c(c1)Cc1cc(F)ccc1-2 | 109% (inactive)
28 | COc1ccc2[nH]cc(-c3noc(C(=O)c4cn(C)c5ccc(F)cc45)n3)c2c1 | 92.6% (inactive)
29 | CCOC(=O)c1csc(NC(=O)COc2cccc(/C=C3\CSc4ccccc4C3=O)c2)n1 | -64.4% (active)
30 | O=C(N=Nc1c(O)[nH]c2ccc(Br)cc12)c1cc(-c2ccccc2)on1 | 100% (inactive)
31 | CC1CCNC(C)C1 (configuration not stated) | 106% (inactive)
32 | CC(O)CN(CC(C)O)c1ccc2c(c1)Cc1cc([N+](=O)[O-])ccc1-2 (configuration not stated) | 85.3% (inactive)
33 | Nc1nc2ccc3[nH]ncc3c2c2c1CCCC2 | -1.31% (active)
34 | N#CN1CC[C@H](C(=O)Nc2cc3cc(C(N)=O)ccc3cn2)C1 | 1.65% (active)
35 | C=CC(=O)Nc1cccc(-c2nc(SC)nc(NCCN3CCOCC3)c2C#N)c1 | 102% (inactive)
36 | CC(=O)OCCC/C(=C/c1cc2ccccc2c2ccccc12)[N+](=O)[O-] | -99.2% (active)
37 | NC(CSC(c1ccccc1)(c1ccccc1)c1ccc(Cl)cc1)C(=O)O (configuration not stated) | 1.65% (active)
38 | Cc1ccccc1COc1ccc(-c2ccnn2-c2ccc(Cl)cc2)cc1 | 50.7% (inactive)
39 | COc1ccc(-c2cc(=O)c3c(OC)c4ccoc4cc3o2)cc1 | 100% (inactive)
40 | CSc1nc(Nc2cccc(NC(=O)CCl)c2)c(C#N)c(-c2cccc([N+](=O)[O-])c2)n1 | 88.5% (inactive)
41 | CC(C)(C)c1cc(/C=N\NC(=O)/C=C/C=C/c2ccc3c(c2)OCO3)c(O)c(C(C)(C)C)c1 | 75.1% (inactive)
42 | CCOc1cc2ncc(C#N)c(Nc3ccc(OCc4cccc(F)c4)c(Cl)c3)c2cc1NC(=O)CC1CCSS1 (configuration not stated) | -67.6% (active)
43 | COc1ccc(-c2cc(Nc3ccnc(N4CCOCC4)n3)on2)cc1 | 20.3% (inactive)

Row | Structure (SMILES) | growth
44 | COC(=O)[C@]12CCC(C)(C)C[C@H]1[C@H]1C(=O)C[C@@H]3[C@@]4(C)c5c([nH]c6ccccc6c5=O)C(C)(C)[C@@H]4CC[C@@]3(C)[C@]1(C)CC2 | 72.9% (inactive)
45 | CN(C)CCCNc1c2ccccc2nc2ccccc12 | 97.3% (inactive)
46 | O=C1NC(=S)N[C@H]1CC(=O)n1cnc2ccccc21 | 100% (inactive)
47 | Cc1ccc2oc(=O)cc(C3c4ccc([nH]4)C(c4cc(=O)oc5ccc(C)cc45)c4ccc([nH]4)C(c4cc(=O)oc5ccc(C)cc45)c4ccc([nH]4)C(c4cc(=O)oc5ccc(C)cc45)c4ccc3[nH]4)c2c1 (configuration not stated) | -73.9% (active)
48 | CSc1ccc(-c2n[nH]nc2-c2cc3ccccc3s2)cc1 | 32.2% (inactive)
49 | COC(=O)c1ccc(NC(=O)c2ccc(-c3cccc([N+](=O)[O-])c3)o2)cc1 | 102% (inactive)
50 | O=C(N=Nc1c(O)[nH]c2ccccc12)c1cc(-c2ccccc2)on1 | 101% (inactive)
51 | Cc1cc(N2CCCCC2)nc(NC2CCCC(Nc3ccnc4cc(Cl)ccc34)C2)n1 (configuration not stated) | -29.7% (active)
52 | COc1cc(-c2nn(-c3ccc(C(=O)O)cc3)cc2C(=O)O)ccc1O | 42.5% (inactive)
53 | COc1cccc(/C=N/NC(=O)c2ccccc2Nc2ccnc(C(F)(F)F)c2)c1O | 38.8% (inactive)
54 | COc1cc(C(=O)Oc2ccccc2OC(=O)c2cc(OC)c(OC)c(OC)c2)cc(OC)c1OC | 90.8% (inactive)
55 | CN1CCN(CCCOc2cccc3nc(Nc4cc(Cl)cc(Cl)c4)ccc23)CC1 | -71.9% (active)
56 | COc1cccc(/C=C2\SC(=Nc3ccc(NC(C)=O)cc3)NC2=O)c1OC | 89.4% (inactive)
57 | Cc1cc(N2CCN(c3ccnc4cc(Cl)ccc34)CC2)nc(NC2CCCCC2)n1 | 30.1% (inactive)
58 | O=C(/C=C/C=C/c1ccc2c(c1)OCO2)N/N=C\c1ccc(O)cc1O | 23.4% (inactive)
59 | N#C/C(=C\c1ccc(-c2cc(C(F)(F)F)ccc2Cl)o1)c1nc(-c2ccco2)cs1 | 99.9% (inactive)
60 | CCc1nc(N)nc(N)c1C#CC(C)c1cc(-c2ccnc(C)c2)c2oc(C)nc2c1 (configuration not stated) | 5.92% (active)
61 | O=C1Nc2c(ccc(Cl)c2Cl)/C1=C\c1cc(C(F)(F)F)cc(C(F)(F)F)c1 | -74.6% (active)
62 | COc1ccc(S(=O)(=O)N2CC3(COC3)C2)cc1NC(=O)c1[nH]c(C)c2c1CCCCC2=O | 54.6% (inactive)
